Source: PubChem BioAssay (National Center for Advancing Translational Sciences (NCATS))
Only some compounds are listed: those with a hit (about 19% of all), similar ones and a draw of the others.
HT1080-NT tox = kills 2HG-producing HT-1080-NT fibrosarcoma cells; HT-1080-NT fibrosarcoma viability, CellTiter-Glo ATP luminescence, 48 h; Potency, µM (top dose mostly 46.1 µM), most hits filed as cytotoxic; actives 1.6% (n = 360,000);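 also: NT is the 2HG producing partner of a matched IDH1 knockdown line; nearly all actives have a fitted effect of over 55% in size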
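A 48-hour cytotoxicity screen used HT-1080-NT cells plated 2 hours before compound delivery. ATP-based CellTiter-Glo luminescence measured viability, normalized to DMSO and no-cell controls.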
DT40 TDP1 CPT = DT40-hTDP1 cell growth loss with CPT; chicken DT40 Tdp1-/-;hTDP1 cells + 20 nM CPT, ATP luminescence, 48 h; Potency, µM (series often up to 46.2 µM), hits mostly inhibitors; actives 12% (n = 420,000); also: nearly all actives have a fitted effect of over 55% in size
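Chicken DT40 Tdp1-/- cells stably complemented with human TDP1 were seeded at 400 cells/well in medium containing 20 nM camptothecin, exposed to pin-transferred compounds, and grown at 37 °C for at least 48 hr. Viability was read as ATP luminescence.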
IL1B secr inh = blocks inflammasome-driven IL-1 beta release | THP-1 LPS/ATP IL-1B secretion, AlphaLISA, 16 h; active compounds read low | activity change, % at 57.5 µM | actives 4.7% (n = 360,000); in the data active = activity change below about -50%; inconclusive = mostly about -30% to -49%
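THP-1 cells pretreated 1 hr with compounds (up to 57.5 uM final), then stimulated with LPS (250 ng/mL final) plus ATP (1.25 mM final); secreted IL-1B measured by AlphaLISA after 16 hr, decreased signal indicating inhibition.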
HT1080 IDH1KD tx = HT-1080 IDH1 knockdown cell toxicity (counter line); actives 2% (n = 360,000); Potency, µM (top dose mostly 46.1 µM), usual class: cytotoxic; HT-1080 IDH1 knockdown viability, ATP luminescence, 48 h
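Luminescent ATP read-out (CellTiter-Glo, 10 min at room temperature) after 48 h compound exposure at 37 °C gave viability of IDH1-knockdown HT-1080 cells. Activity was normalised to DMSO and cell-free wells, then fitted as concentration-response curves.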
DT40 TDP1 no CPT = qHTS for Inhibitors of human tyrosyl-DNA phosphodiesterase 1 (TDP1): qHTS in cells in absence of CPT; Potency, µM (doses to about 46.2 µM), hits mostly inhibitors; actives 15% (n = 420,000); DT40 Tdp1-/- hTDP1 cells, no CPT, ATP luminescence, 48 h; also: nearly all actives have a fitted effect of over 55% in size
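Chicken DT40 Tdp1-/- cells complemented with human TDP1, screened without camptothecin (DMSO vehicle only), 400 cells/well. Compounds pin-transferred, cells incubated at 37 °C for at least 48 hr. Growth read as ATP-dependent luminescence (CellTiter-Glo, 30 min at RT).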
Large screens that a line does not name were inactive. Unless noted, calls follow the shape of the dose curve; as a rule, active = well fitted curve in the direction sought with a large enough effect; inconclusive = small, poorly fitted or top-dose-only effect, or another doubt; inactive = no such curve, though single readings can be large; an effect the other way counts as inactive or inconclusive.

CCN(CC)C(=O)[C@H]1C[C@H](CC(=O)NCCCN(C)C)C(=O)N2CCc3c([nH]c4ccc(Cl)cc34)[C@]12C	DT40 TDP1 CPT 18µM, IL1B secr inh -52, DT40 TDP1 no CPT inconclusive
Cc1ccc(NC(=O)Cn2c(=O)n(Cc3ccccc3)c(=O)c3c(C)c(C)sc32)c(C)c1	none (no result: HT1080-NT tox, IL1B secr inh, HT1080 IDH1KD tx)
COc1ccc(OC)c(NC(=O)CNC(=O)c2cccs2)c1	none
COc1ccccc1CNCCS(=O)(=O)NN1CCOCC1	none
Cc1c(C(=O)N2CC3CCC2C3)sc2ncnc(NCc3ccco3)c12 (stereo unspecified)	none (no result: HT1080-NT tox, IL1B secr inh, HT1080 IDH1KD tx)
CCN(CC)S(=O)(=O)c1ccc(C)c(NC(=S)N2CCN(Cc3ccc4c(c3)OCO4)CC2)c1	HT1080-NT tox inconclusive, DT40 TDP1 CPT 21µM, HT1080 IDH1KD tx 21µM, DT40 TDP1 no CPT 21µM
C[C@@H]1CCCCO[C@@H](CN(C)C(=O)CCC(F)(F)F)[C@@H](C)CN([C@H](C)CO)C(=O)c2cc(N(C)C)ccc2O1	none
O=C(C[C@H]1C(=O)N(Cc2ccccc2)C[C@@H]1c1ccc(Br)cc1)Nc1ccc(Br)cc1	DT40 TDP1 CPT 26µM, HT1080 IDH1KD tx inconclusive, DT40 TDP1 no CPT 26µM
Cc1ccc2c(c1C)C(=O)C(=O)N2	none
O=C(c1ccccc1F)N1CCN(C(=O)C(c2ccccc2)c2ccccc2)CC1	DT40 TDP1 no CPT inconclusive
COc1ccc(/C=C/C(=O)c2ccc(Cl)cc2)c(OC)c1	DT40 TDP1 no CPT 18µM
NS(=O)(=O)c1ccc(NC(=O)COC(=O)c2cnc(Cl)c(Cl)c2)cc1	IL1B secr inh -75.0
CCn1c(=O)cc(OCC(=O)N2CCCC2)c2ccccc21	DT40 TDP1 CPT inconclusive
CCOC(=O)c1c(CN(C)C)n(C)c2c(O)c(N=NC(N)=O)c3ccc(Br)cc3c12	DT40 TDP1 CPT inconclusive, HT1080 IDH1KD tx inconclusive, DT40 TDP1 no CPT 15µM
Cc1nn(-c2ccc(F)cc2)c(C)c1/C=C/C(=O)N1CCNC(=O)C1	none
CCN1C(=O)C(CC(=O)Nc2ccc(F)cc2)N(CCCN2CCN(c3ccc(F)cc3)CC2)C1=S (stereo unspecified)	HT1080-NT tox 29.1µM, DT40 TDP1 CPT 14.6µM, IL1B secr inh inconclusive, HT1080 IDH1KD tx inconclusive, DT40 TDP1 no CPT 14.6µM
COCCCN(C(=O)C1=COCCO1)c1c(N)n(Cc2ccccc2)c(=O)[nH]c1=O	none
CCn1c(=O)c2cc(C(=O)NCCc3cc(OC)ccc3OC)sc2c2ccccc21	DT40 TDP1 no CPT 8.2µM (no result: HT1080-NT tox, IL1B secr inh, HT1080 IDH1KD tx)
O=C(NCCC(=O)N(CCc1ccccc1)Cc1ccccc1)c1ccc(Br)cc1	DT40 TDP1 CPT inconclusive, DT40 TDP1 no CPT 25.9µM
COc1ccc(NC(=O)Nc2nnc(Cc3ccc(F)cc3)s2)cc1	HT1080 IDH1KD tx inconclusive, DT40 TDP1 no CPT 26µM
CCNC(=O)/C(C#N)=C/c1c(N(Cc2ccccc2)Cc2ccccc2)nc2ccccn2c1=O	HT1080-NT tox 23µM, DT40 TDP1 CPT inconclusive, IL1B secr inh -55, HT1080 IDH1KD tx inconclusive, DT40 TDP1 no CPT inconclusive
OCC[C@@H]1C[C@H](O)[C@@H](O)[C@@]2(OCc3ccc(CO)cc32)O1	DT40 TDP1 CPT inconclusive
Fc1ccccc1CSc1nnc(-c2cnccn2)n1Cc1ccco1	IL1B secr inh inconclusive
COc1ccc(/C=C2\SC(=S)N(CC3CCCO3)C2=O)cc1 (stereo unspecified)	none
CN(Cc1ccc(Cl)c(Cl)c1)C(C(=O)NCc1ccccc1)c1ccco1 (stereo unspecified)	DT40 TDP1 CPT inconclusive, DT40 TDP1 no CPT inconclusive
COc1ccc(NC(=O)Cc2ccc(-c3ccccc3)cc2)cn1	HT1080-NT tox 9.2µM, DT40 TDP1 CPT 13µM, HT1080 IDH1KD tx 23µM, DT40 TDP1 no CPT 12µM
O=c1oc2ccc(NS(=O)(=O)c3cccc4cccnc34)cc2s1	DT40 TDP1 CPT 21µM, DT40 TDP1 no CPT 23µM
CCCCCn1c(CN2CCN(Cc3ccccc3)CC2)nc2c1c(=O)n(C)c(=O)n2C	DT40 TDP1 CPT 15µM, DT40 TDP1 no CPT 15µM
CC1(C)CSC(=S)N1S(=O)(=O)c1ccccc1	none
CCN1C(=O)[C@H]2[C@@H](c3ccc(-c4ccc(Cl)c(Cl)c4)cc3)N[C@@](Cc3ccccc3)(C(=O)OC)[C@H]2C1=O	DT40 TDP1 CPT 23µM, DT40 TDP1 no CPT 15µM
CCOc1ccc(NC(=O)COC(=O)c2ncc(Cl)c(Cl)c2Cl)cc1	none
Fc1cccc(Cc2c(-c3cccc(Br)c3)nc3ccc(Cl)cn23)c1	DT40 TDP1 CPT inconclusive, DT40 TDP1 no CPT inconclusive
O=C1C2C(c3ccccc3)CC=CC2[C@H](c2ccc(C(F)(F)F)cc2)N1Cc1ccccc1 (stereo partly specified)	HT1080-NT tox inconclusive, DT40 TDP1 CPT 18µM, HT1080 IDH1KD tx inconclusive, DT40 TDP1 no CPT inconclusive
CC1(C(=O)Nc2ccc3nc[nH]c3c2)CCN1C(=O)c1ccccc1CCc1ccccc1 (stereo unspecified)	DT40 TDP1 CPT inconclusive, DT40 TDP1 no CPT inconclusive
c1ccc(C(c2ccccc2)c2ccn[nH]2)cc1	DT40 TDP1 no CPT inconclusive
COc1ccccc1NC(=O)c1cc2ccc3cccnc3c2[nH]1	DT40 TDP1 CPT 3.7µM, DT40 TDP1 no CPT 26µM (no result: HT1080-NT tox, IL1B secr inh, HT1080 IDH1KD tx)
CCOc1c(Nc2ccccc2O)c(=O)c1=O	none
Cc1ccccc1-c1cc2nc(NCCN3CCCC3)n(C)c(=O)c2s1	HT1080-NT tox inconclusive, DT40 TDP1 CPT inconclusive, HT1080 IDH1KD tx inconclusive, DT40 TDP1 no CPT inconclusive
COc1ccccc1NC(=O)/C(N=Nc1ccc(C)c(S(=O)(=O)Nc2ccccc2Cl)c1)=C(\C)O	DT40 TDP1 CPT 18µM, DT40 TDP1 no CPT 18µM
CCCn1c2ccccc2c2nnc(SCC(=O)Nc3ncccn3)nc21	DT40 TDP1 CPT 25.9µM, DT40 TDP1 no CPT inconclusive
Cc1ccsc1CN(C)C(=O)C(NC(=O)c1cccc(S(=O)(=O)N2CCOCC2)c1)C(C)C (stereo unspecified)	DT40 TDP1 CPT 12µM, DT40 TDP1 no CPT inconclusive
C=CC[C@@H](CC(=O)NCCO)C(=O)N[C@@H](C)COC(=O)[C@@H](CC=C)Cc1ccc(F)cc1	none
Cc1ccc(C(C[N+](=O)[O-])Sc2ccc(N)cc2)cc1 (stereo unspecified)	HT1080-NT tox inconclusive, DT40 TDP1 CPT 4.11µM, HT1080 IDH1KD tx 16.4µM, DT40 TDP1 no CPT 6.51µM (no result: IL1B secr inh)
CC(C)C(NC(=O)c1ccc(C(C)(C)C)cc1)C(=O)NCc1ccccn1 (stereo unspecified)	DT40 TDP1 CPT 9.2µM, DT40 TDP1 no CPT inconclusive
COc1ccc(OC)c(NC(=O)C2(C)CCN2CCc2ccccc2)c1 (stereo unspecified)	HT1080-NT tox inconclusive, DT40 TDP1 CPT 23µM, HT1080 IDH1KD tx inconclusive, DT40 TDP1 no CPT 16µM
Cc1ccccc1OCC(=O)Nc1ccccc1NC(=O)c1ccco1	none
COc1ccc(S(=O)(=O)N2CCN(C(=O)CN3C(=O)NC(C)(C)C3=O)CC2)cc1	none
Cc1ccc(C(=O)NCC(=O)OC(C)C(=O)NC2CCCCC2C)cc1C (stereo unspecified)	none
COc1ccc(CCNC(=O)c2cc3c(=O)n(C)c4ccccc4c3s2)cc1OC	DT40 TDP1 no CPT inconclusive (no result: HT1080-NT tox, IL1B secr inh, HT1080 IDH1KD tx)
CC(C)C(=O)Nc1ccc(C(=O)NNC(=S)NC(=O)c2ccco2)cc1	DT40 TDP1 CPT inconclusive, DT40 TDP1 no CPT inconclusive
COc1ccc(CN2[C@@H](CC(C)=O)c3ccc(/C=C/C(C)=O)cc3S2(=O)=O)cc1	HT1080-NT tox inconclusive, DT40 TDP1 CPT 7.31µM, IL1B secr inh -102.4, HT1080 IDH1KD tx inconclusive, DT40 TDP1 no CPT 9.2µM
